From PubChem BioAssay (NCATS)
Records with an inconclusive call do not appear. A number with no mark means an inactive call. Calls come from the whole dose curve; as a rule, active = well fitted inhibition curve with a large enough effect; inconclusive = small, poorly fitted or top-dose-only effect; inactive = flat fitted curve, though single readings scatter.

Each compound was assayed on CP211 (assay: qHTS profiling for inhibitors of Plasmodium falciparum proliferation (AID 504749;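 note: 0% = DMSO vehicle and full inhibition = artemisinin control; nearly all actives have a fitted effect of over 60% in size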)). Details: P. falciparum in erythrocytes, SYBR Green DNA, 72 h; series mostly up to 28.7 µM; activity, negative = inhibition: at the top concentration.
In short: (§1)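 SYBR Green fluorescence (ex 485 nm, em 535 nm) reports parasite DNA after 72 h compound exposure of infected red cells at 0.3% parasitemia, 2.5% hematocrit; signal normalized to 0.29 uM artemisinin and vehicle wells.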

| Structure (SMILES) | activity, negative = inhibition |
| --- | --- |
| CCN(CC)C(=O)c1cccnc1 | 0.24% |
| CNC(=O)C[C@@H](N)C(=O)N[C@@H](C(=O)N[C@@H]1C(=O)N2[C@@H]1SC(C)(C)[C@@H]2C(=O)O)c1ccc(O)cc1 | 3.99% |
| CCCCCCCCCCCCCCCCCC(=O)OCC(C)O (stereo not drawn) | -3.59% |
| NC(=S)NS(=O)(=O)c1ccc(N)cc1 | 3.57% |
| N=C(N)n1cccn1 | -8.97% |
| Nc1ncnc2c1ncn2CCOCP(=O)(O)O | -4.1% |
| CCC(C(=O)NC(N)=O)c1ccccc1 (stereo not drawn) | -0.785% |
| CC(C)CCC[C@@H](C)[C@H]1CC[C@H]2[C@@H]3CC=C4C[C@@H](O)CC[C@]4(C)[C@H]3CC[C@]12C | 12.1% |
| CC1=CCC2CC1C2(C)C (stereo not drawn) | 2.39% |
| NC(N)=O | -1.34% |
| Cc1ncc(C[n+]2csc(CCOP(=O)(O)OP(=O)(O)O)c2C)c(N)n1 | -10.2% |
| Nc1nc(=O)n([C@@H]2CS[C@H](CO)O2)cc1F | 1.67% |
| CCOC(=O)[C@@H](N)CS | -1.12% |
| OCC(O)CO | -0.261% |
| O=C1c2ccccc2C(=O)C1c1ccc(F)cc1 | -1.52% |
| O=C(O)COc1ccccc1/C=N/NC(=O)c1ccncc1 | -1.89% |
| Cc1cccc(C)c1NC(=O)C1CCCCN1C (stereo not drawn) | -5.65% |
| CCC(C)[C@@H](N)C(=O)O (stereo partly drawn) | 5.66% |
| CC(C)(Oc1ccc(C2CCCc3ccccc32)cc1)C(=O)O (stereo not drawn) | 1.18% |
| CC(CC=O)CCCC(C)(C)O (stereo not drawn) | 1.16% |

| Structure (SMILES) | activity, negative = inhibition |
| --- | --- |
| S=C1SCN(Cc2ccccc2)CN1Cc1ccccc1 | -1.21% |
| CC(C)Cc1ccc([C@@H](C)C(=O)NS(C)(=O)=O)cc1 | 4.42% |
| COc1cc2c(cc1OC)[C@@H](Cc1cc(OC)c(OC)c(OC)c1)[N+](C)(CCCOC(=O)CC/C=C/CCC(=O)OCCC[N+]1(C)CCc3cc(OC)c(OC)cc3[C@H]1Cc1cc(OC)c(OC)c(OC)c1)CC2 (stereo partly drawn) | -5.9% |
| COC(=O)CCC[N+](C)(C)C | 1.79% |
| [O]=[Bi][O][Bi]=[O] | 12.1% |
| C[C@]12CC[C@@H]3c4ccc(OC(=O)c5ccccc5)cc4CC[C@H]3[C@@H]1CC[C@@H]2O | 2.49% |
| Cc1ccc(C(C)(C)c2ccc(C)cc2)cc1 | -5.83% |
| FC(F)OC(Cl)C(F)(F)F (stereo not drawn) | -2.05% |
| CC(CCc1ccc(O)cc1)NCC(O)c1ccc(O)cc1 (stereo not drawn) | -0.256% |
| CC1=C(/C=C/C(C)=C/C=C/C(C)=C/C(=O)Oc2c(C)c(C)c3c(c2C)CC[C@@](C)(CCC[C@H](C)CCC[C@H](C)CCCC(C)C)O3)C(C)(C)CCC1 | 7.49% |
| O=P(O)(O)OP(=O)(O)OP(=O)(O)O | 8.64% |
| CO/N=C(\C(=O)N[C@@H]1C(=O)N2C(C(=O)[O-])=C(C[n+]3cccc4c3CCC4)CS[C@H]12)c1csc(N)n1 | -3.93% |
| CCCCCCCCCCCC(=O)OCC(O)CO (stereo not drawn) | 5.52% |
| CS(=O)(=O)OCC(O)C(O)COS(C)(=O)=O (stereo not drawn) | 3.92% |
| CC1=CC(=O)NS(=O)(=O)O1 | 4.11% |
| O=C(O)CCCC/C=C(\c1ccccc1)c1cccnc1 | -4.78% |
| CCN(CC)C(=S)S | -3.15% |
| C[Se]CC[C@H](N)C(=O)O | 0.411% |
| CC(C)[C@H](N)C(=O)OCC(CO)OCn1cnc2c(=O)[nH]c(N)nc21 (stereo partly drawn) | -2.58% |

Each compound was assayed on CP215 in the same assay as above. Details: P. falciparum in erythrocytes, SYBR Green DNA, 72 h; series mostly up to 28.7 µM; activity, negative = inhibition: at the top concentration.
In short: as §1

| Structure (SMILES) | activity, negative = inhibition |
| --- | --- |
| CCN(CC)C(=O)c1cccnc1 | -4.69% |
| CNC(=O)C[C@@H](N)C(=O)N[C@@H](C(=O)N[C@@H]1C(=O)N2[C@@H]1SC(C)(C)[C@@H]2C(=O)O)c1ccc(O)cc1 | 2.9% |
| CCCCCCCCCCCCCCCCCC(=O)OCC(C)O (stereo not drawn) | -2.12% |
| NC(=S)NS(=O)(=O)c1ccc(N)cc1 | -0.238% |
| N=C(N)n1cccn1 | -1.82% |
| Nc1ncnc2c1ncn2CCOCP(=O)(O)O | -2.68% |
| CCC(C(=O)NC(N)=O)c1ccccc1 (stereo not drawn) | 2.01% |
| CC(C)CCC[C@@H](C)[C@H]1CC[C@H]2[C@@H]3CC=C4C[C@@H](O)CC[C@]4(C)[C@H]3CC[C@]12C | 12.7% |
| CC1=CCC2CC1C2(C)C (stereo not drawn) | 3.05% |
| NC(N)=O | 14.6% |
| Cc1ncc(C[n+]2csc(CCOP(=O)(O)OP(=O)(O)O)c2C)c(N)n1 | 9.39% |
| Nc1nc(=O)n([C@@H]2CS[C@H](CO)O2)cc1F | 5.17% |
| CCOC(=O)[C@@H](N)CS | -5.42% |
| OCC(O)CO | 6.4% |
| O=C1c2ccccc2C(=O)C1c1ccc(F)cc1 | 1.32% |
| O=C(O)COc1ccccc1/C=N/NC(=O)c1ccncc1 | -6.1% |
| Cc1cccc(C)c1NC(=O)C1CCCCN1C (stereo not drawn) | 0.281% |
| CCC(C)[C@@H](N)C(=O)O (stereo partly drawn) | 2.41% |
| CC(C)(Oc1ccc(C2CCCc3ccccc32)cc1)C(=O)O (stereo not drawn) | -1.95% |
| CC(CC=O)CCCC(C)(C)O (stereo not drawn) | -0.323% |

| Structure (SMILES) | activity, negative = inhibition |
| --- | --- |
| S=C1SCN(Cc2ccccc2)CN1Cc1ccccc1 | -3.99% |
| CC(C)Cc1ccc([C@@H](C)C(=O)NS(C)(=O)=O)cc1 | 0.0364% |
| COc1cc2c(cc1OC)[C@@H](Cc1cc(OC)c(OC)c(OC)c1)[N+](C)(CCCOC(=O)CC/C=C/CCC(=O)OCCC[N+]1(C)CCc3cc(OC)c(OC)cc3[C@H]1Cc1cc(OC)c(OC)c(OC)c1)CC2 (stereo partly drawn) | -0.619% |
| COC(=O)CCC[N+](C)(C)C | 10.6% |
| [O]=[Bi][O][Bi]=[O] | 5.46% |
| C[C@]12CC[C@@H]3c4ccc(OC(=O)c5ccccc5)cc4CC[C@H]3[C@@H]1CC[C@@H]2O | 5.09% |
| Cc1ccc(C(C)(C)c2ccc(C)cc2)cc1 | 0.438% |
| FC(F)OC(Cl)C(F)(F)F (stereo not drawn) | 1.29% |
| CC(CCc1ccc(O)cc1)NCC(O)c1ccc(O)cc1 (stereo not drawn) | 3.19% |
| CC1=C(/C=C/C(C)=C/C=C/C(C)=C/C(=O)Oc2c(C)c(C)c3c(c2C)CC[C@@](C)(CCC[C@H](C)CCC[C@H](C)CCCC(C)C)O3)C(C)(C)CCC1 | 2.55% |
| O=P(O)(O)OP(=O)(O)OP(=O)(O)O | 3.8% |
| CO/N=C(\C(=O)N[C@@H]1C(=O)N2C(C(=O)[O-])=C(C[n+]3cccc4c3CCC4)CS[C@H]12)c1csc(N)n1 | -1.47% |
| CCCCCCCCCCCC(=O)OCC(O)CO (stereo not drawn) | 0.77% |
| CS(=O)(=O)OCC(O)C(O)COS(C)(=O)=O (stereo not drawn) | -3.57% |
| CC1=CC(=O)NS(=O)(=O)O1 | -8.08% |
| O=C(O)CCCC/C=C(\c1ccccc1)c1cccnc1 | -1.49% |
| CCN(CC)C(=S)S | -6.96% |
| C[Se]CC[C@H](N)C(=O)O | 7.66% |
| CC(C)[C@H](N)C(=O)OCC(CO)OCn1cnc2c(=O)[nH]c(N)nc21 (stereo partly drawn) | -8.77% |
